These results are taken from PubChem BioAssay AID686979 (National Center for Advancing Translational Sciences (NCATS), 2013).

The structures appear in SMILES notation. Screen size: about 420,000 compounds; about 50,000 (12%) were called active. Where a call stands in place of a potency, no number is given. Not shown: some 26% with an inconclusive outcome. Calls follow the shape of the dose curve; as a rule, active = well fitted inhibition curve with a large enough effect; inconclusive = small, poorly fitted or top-dose-only effect; inactive = flat fitted curve, though single readings scatter. This excerpt belongs to a sample that is enriched for actives.
Potency is read from the fitted curve at half-maximal effect.

This assay can be described thus: qHTS for Inhibitors of human tyrosyl-DNA phosphodiesterase 1 (TDP1): qHTS in cells in presence of CPT. Also: nearly all actives have a fitted effect of over 55% in size. To be noted: chicken DT40 Tdp1-/-;hTDP1 cells + 20 nM CPT, ATP luminescence, 48 h; series mostly up to 46.2 µM. An outline of the steps: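 Chicken DT40 Tdp1-/- cells complemented with human TDP1, 400 cells/well, exposed to compounds plus 20 nM camptothecin for at least 48 h at 37 C; viability read as ATP content by CellTiter-Glo luminescence.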
In general terms: In qHTS, concentration-response curves come from the screen itself.
With `Cc1cccc(N2C(=O)c3ccc(C(=O)Nc4cccc(C(=O)O)c4)cc3C2=O)c1`, the Potency result was “inactive”. As for `Cc1ccc2c(c1)C1CN(C)CCC1N2C(=O)c1ccccc1NS(=O)(=O)c1ccc(F)cc1C` (stereo not given), the entry is “inactive”; as for `O=[N+]([O-])/C=C/c1ccc2c(ccn2Cc2ccccc2)c1`, 3.26 µM (active); as for `CCCCn1c(N)c(N(CC(C)C)C(=O)c2cccc(S(=O)(=O)N3CC(C)OC(C)C3)c2)c(=O)[nH]c1=O` (stereo not given), “inactive”. With `O=C(Nc1ccc(S(=O)(=O)NCC2CCCO2)cc1)c1ccc(F)cc1` (stereo not given), the Potency was 14.6 µM (active). As for `COCCCNc1nc2c(-c3cccc(C(F)(F)F)c3)nnn2c2ccccc12`, the entry is “inactive”; as for `Cc1ccc(NC(=O)CCC(=O)N/N=C/c2ccco2)c(C)c1`, “inactive”. As for `CCC(C)N(C(=O)CSc1ncnc2c1cnn2-c1ccccc1)C1CCS(=O)(=O)C1` (stereo not given), the entry is “inactive”. As for `CCc1ccc(-n2c(=S)sc3c(=O)n(-c4ccccc4OC)c(=S)[nH]c32)cc1`, the entry is “inactive”. As to `Cc1cccc(C)c1NC(=O)CNC(=O)c1ccc(N2CCOCC2)c([N+](=O)[O-])c1`, the Potency entry was “inactive”.

For `C/C(=N\NC(=O)c1ccccc1F)c1ccccn1`, the Potency is 3.26 µM (active). With `Cc1cccc(C(=O)Nc2ccccc2-c2nnn(CC(=O)Nc3ccc4c(c3)OCCO4)n2)c1`, the Potency result is “inactive”. As for `CC(=O)Nc1cccc(-c2nc3ccccc3s2)c1C`, the entry is “inactive”. As for `CCN(CC)CCNC(=O)CCCCCn1c(=O)[nH]c2cc(C(=O)OC)ccc2c1=O`, the entry is “inactive”. As for `O=C(O)C(=Cc1ccc([N+](=O)[O-])cc1)CCc1ccccc1`, the entry is “inactive”. In the case of `Cc1ccc(NC(=S)NC(=O)c2ccc(-c3ccccc3)cc2)cc1`, the Potency is 6.51 µM (active). Turning to `COc1ccc(N2C(=O)C(Cc3ccccc3)NC2=S)cc1` (stereo not given), the Potency result was “inactive”. As to `CCN(CCCNC(=O)CSc1cc(=O)n(C)c2cc(Cl)ccc12)Cc1ccccc1`, the Potency entry was “inactive”.

As for `C=CCn1c(SCC(=O)c2c(N)n(C)c(=O)n(C)c2=O)nc2sc(CC)cc2c1=O`, the Potency result was “inactive”. As for `CSc1ccccc1NC(=O)COC(=O)CCCOc1ccc(C)cc1`, the entry is “inactive”. As for `Cc1ccc(-n2c(C)cc(C(=O)CN3C(=O)C(=O)N(C4CCCC4)C3=O)c2C)cc1`, the figure is 20.6 µM (active). For `COc1cc(C)nc(N2CCCC(C(=O)NCC(C)C)C2)n1` (stereo not given), the Potency entry is “inactive”. As for `COc1ccc(CCNC(=O)c2ccco2)cc1`, the entry is “inactive”; as for `Cn1cccc1C(=O)OCC(=O)c1ccc(Br)s1`, “inactive”. As for `CC(=O)N1CCN(Cc2cc(=O)oc3cc(C)ccc23)CC1`, the entry is “inactive”. With `CCOc1ccc(N(CC)S(=O)(=O)N2CCCC(C(=O)Nc3ccc(C(C)=O)cc3)C2)cc1` (stereo not given), the Potency was 20.6 µM (active). As for `Cc1cccc(C)c1NC(=O)CN(C)C(=O)CCC(=O)c1ccccc1`, the entry is “inactive”; as for `Cc1cccnc1NC(=O)c1cccc(S(=O)(=O)N2CCN(c3ccc(F)cc3)CC2)c1`, 18.4 µM (active); as for `COc1ccc(Cc2nnc(SCC(=O)Nc3ccc(C)c(C)c3)o2)cc1OC`, “inactive”. For the compound `Cc1c(NC(=O)c2c([N+](=O)[O-])cnn2C)c(=O)n(-c2ccccc2)n1C`, the Potency result was “inactive”.
